Reference: ChEMBL document CHEMBL3988442, “University of Dundee, Small-Polar-MMV Screening Library” (2021)
The whole screen tested about 48,000 compounds, of which about 13,000 (27%) showed an effect of 50% or more. This is one part of the list.

The compounds below were run on Wolbachia pipientis (assay: Anti-Wolbachia Cell-Based Screen). Settings: 5 µM.
Type: functional
Design: scale not given: in the data most compounds retested in dose-response had high values

| Structure (SMILES) | Percent Effect |
| --- | --- |
| O=C(Cc1ccon1)NC1CC2(CCC2)Oc2ccccc21 (stereo not given) | 0.8032% |
| O=C1CCNc2cc3c(cc2CN1CC1CC1)OCO3 | 89.98% |
| N#CCCN(Cc1ccccn1)C(=O)Nc1cccc(F)c1 | 3.903% |
| O=C(C1CCCC1)N1CCN(Cc2nc(-c3ccco3)no2)CC1 | 3.823% |
| CCN(Cc1ccc(Cl)s1)S(=O)(=O)CC | -12.66% |
| Cc1ccc2nc(C)cc(C(=O)NC(C)c3nnn[nH]3)c2c1 (stereo not given) | -5.758% |
| COc1ccc(NC(=O)Nc2cnc(N3CCN(C)CC3)nc2)cc1Cl | 89.39% |
| CNC(=O)C(C)(C)CNC(=O)Nc1ccc(C)cn1 | -9.639% |
| Cc1cccc(CN2CC3(CCN(S(=O)(=O)C4CC4)CC3)OCC2=O)n1.O=C(O)C(F)(F)F | 102.5% |
| Cc1nn(C)c(C)c1CCC(=O)OCC(=O)N1CCc2sccc2C1 | -1.071% |
| Cc1cccc(N2CCC(N3CCC4(CN(C)C(=O)O4)C3)CC2)c1C (stereo not given) | 10.35% |
| COCCNC(=O)CN1CCCC1c1c(C)nn(C)c1Cl (stereo not given) | 87.98% |
| Cc1nc2c(C#N)cnn2c(C)c1CCC(=O)N(C)C1CC1 | -17.24% |
| Cc1c(NCC(C)(C)C)cccc1C(=O)N(C)Cc1ncnn1C | 4.357% |
| COc1ccc(C(C(=O)O)N2CCCN(C3CCCCC3)CC2)cn1 (stereo not given) | 6.723% |
| O=C(Cn1nc(-c2cccs2)ccc1=O)N1CCCCCC1 | 16.15% |
| O=C(c1cn(CCN2CCCCC2)nn1)N1CCSCC1 | 10.37% |
| COc1ccc(Cl)cc1CS(=O)(=O)Cc1nc(C)no1 | 9.011% |
| Cc1nc(C)n(C2CCCN(C(=O)c3ccc(NC4CC4)nc3)C2)n1 (stereo not given) | 0.453% |
| Cc1ccc(F)c(N2CCCC(NS(=O)(=O)CCCF)C2=O)c1 (stereo not given) | -1.757% |
| COc1ccc(C(=O)N(C)Cc2cc(C)on2)c(F)c1 | 9.615% |
| CC(C)c1n[nH]c(C2CN(C(=O)c3csnn3)CCO2)n1 (stereo not given) | 4.906% |
| CCOc1ccc(Cl)c(C(=O)N2CCCSCC2)n1 | 87.04% |
| Cc1cc(=O)[nH]c(NC2CCN(S(=O)(=O)c3ccccc3)CC2)n1 | 124.4% |

| Structure (SMILES) | Percent Effect |
| --- | --- |
| O=C(Nc1cnc2n1CCCC2)c1cccc(OCC(F)(F)F)c1 | -7.584% |
| CCc1ccc(C(=O)N2CCC(N(C)C(=O)OC(C)(C)C)C2)o1 (stereo not given) | 8.552% |
| CS(=O)(=O)N1CC2(CCN(C3COC3)C2)Cc2ccccc21 (stereo not given) | 109.7% |
| CC1CCCCN1C(=O)CCn1cnc2sccc2c1=O (stereo not given) | -3.502% |
| O=C1NCCN(CC2CC2)C12CCN(Cc1ccco1)CC2 | -5.362% |
| CC(C)c1nccn1CCCNC(=O)c1ccc(-c2cn[nH]c2)nc1 | -8.447% |
| O=C(c1ccc2nccn2c1)N(CCO)Cc1ccccc1F | -19.18% |
| CCNc1ccnc(NCC2CNCCO2)n1 (stereo not given) | -11.04% |
| CNS(=O)(=O)c1ccc(CNC(=O)c2cccc(C)n2)cc1 | 84.72% |
| COCc1cnc2n1CCN(S(=O)(=O)c1c(C)nn(C)c1C)C2C (stereo not given) | -6.968% |
| Cc1cc(C)cc(C(=O)NCCCNc2ncccn2)c1 | -23.32% |
| CCN(CC)c1ncc(Cl)c(C(=O)NC2CCc3nccn3C2)n1 (stereo not given) | -2.888% |
| CC(C)c1cc(C(=O)N2CCN(c3ccncc3)CC2)n(C)n1 | 12.18% |
| O=C(C1CCOCC1)N1C[C@@H]2C[C@@H](c3nc(C4CC4)cs3)O[C@@H]2C1.O=C(O)C(F)(F)F | 2.3% |
| OC(CN1CCC(c2ccn[nH]2)CC1)c1ccccc1F (stereo not given) | 96.43% |
| COc1c(C2CCCN2Cc2nccn2C)c(C)nn1C (stereo not given) | 8.453% |
| O=C(C1CCOC1)N1C[C@H]2CN(Cc3cccc(F)c3)C(=O)[C@H]2C1 (stereo not given in full) | 101.2% |
| O=C(Cc1ccsc1)NCCc1ccoc1 | -2.885% |
| CCN1CCN(CC(O)c2cc(Cl)ccc2Cl)CC1 (stereo not given) | -3.784% |
| CN(C)Cc1cnc(C2CCN(C(=O)c3ccc(F)cc3)C2)[nH]1 (stereo not given) | 127.5% |
| CC(C(=O)N(C)Cc1nnc2n1CCC2)S(C)(=O)=O (stereo not given) | 0.343% |
| Cc1cc(C(=O)NCCN2CCCC(C)C2)nn1C (stereo not given) | -3.799% |
| O=C(CCC1CCCO1)NCCN1CCCCC1 (stereo not given) | -10.6% |
| O=C(Cn1ccc(=O)cc1)N1C[C@H]2CC[C@@H]1CN(c1ncccn1)C2 | -6.945% |

| Structure (SMILES) | Percent Effect |
| --- | --- |
| CC(C)(C)Cc1noc2ncc(C(=O)N3CCC3)cc12 | -0.07347% |
| CC(C)c1nc(C2CCCN(C(=O)CN3CCCNC3=O)C2)no1 (stereo not given) | 6.733% |
| CCNC(=O)CCC(=O)Nc1ccc2nn(C(C)C)cc2c1 | 9.58% |
| COCc1ccc(CNc2cnn(C(C)(C)C)c(=O)c2Cl)cc1 | 2.959% |
| CCOC(=O)C(C)Nc1cccc(COCc2ccco2)c1 (stereo not given) | 114.3% |
| Cc1ccc(CN2CCC3(CC2)CCN(C(=O)c2cccnc2)C3)o1.O=C(O)C(F)(F)F | 93.46% |
| COCCOc1ncccc1C(=O)N(C)c1ccc(OC)nc1 | -5.142% |
| Cc1ccc(C)c(OC(C)C(=O)NCCNc2cccnc2)c1 (stereo not given) | 16.95% |
| Cc1cc(C(=O)N2CCCC2)ccc1NCC(=O)N1CCCCC1C (stereo not given) | 98.59% |
| NC(=O)c1nnn(-c2ccc(Cl)cc2)n1 | 106% |
| COc1ccc(CN2CCCCCC2c2cccs2)c(O)c1 (stereo not given) | 114.4% |
| CCc1ccsc1C(=O)N1CCN(CC(N)=O)CC1 | 101.9% |
| CNC(=O)C1CCCCN1C(=O)c1sc(-c2ccc(C)o2)nc1C (stereo not given) | 8.745% |
| O=C1NCC2(CCCN(C(=O)Nc3ccc4occc4c3)CC2)O1 (stereo not given) | -22.41% |
| O=C(c1ccncn1)N1CCO[C@H]2[C@@H](OCc3cccnc3)CC[C@@H]21 | -20.63% |
| CS(=O)(=O)c1ccc2c(c1)nc1n2[C@@H](CNCc2cccnc2)COC1 | 6.164% |
| COc1cccc(Cl)c1C(C(=O)O)N1CCC(O)(c2cccnc2)CC1 (stereo not given) | 0.4267% |
| COC(=O)c1cccn1C1CCN(C(=O)c2c(C)noc2C)CC1 | 105.8% |
| Cc1nc2c(c(=O)n1C)CN(C(=O)C1CCCN(C(N)=O)C1)C2 (stereo not given) | 11.31% |
| Cc1nc(C(C)C)cc(N2CCC3(CCC(=O)N(CC4CC4)C3)CC2)n1 | 0.1735% |
| CC(C)c1nnc2n1CCN(C(=O)c1ccnc(N(C)C)c1)C2 | -1.642% |
| O=C(CCc1cscn1)N1CCCC(c2ccn[nH]2)C1 (stereo not given) | -4.951% |
| COCCN1Cc2ccccc2C2(CCN(S(C)(=O)=O)CC2)C1 | 109.9% |
| Cc1ccc(C(=O)N2CCN(S(C)(=O)=O)CC2)cc1N1CCNC1=O | 0.6513% |

| Structure (SMILES) | Percent Effect |
| --- | --- |
| CC1CN(Cc2cccnc2)CCN1c1ccc2nncn2n1 (stereo not given) | 111.3% |
| O=C(c1[nH]nc(C2CC2)c1Cl)N1CCN(C2CC2)CC1 | -10.68% |
| CC(C)(C)c1noc(CN2CCN(C(=O)c3cccs3)CC2)n1 | -8.519% |
| O=C(NC[C@H]1OC[C@@H](N(CC2CC2)CC2CC2)[C@@H]1O)Nc1ccccc1 | -9.212% |
| Cc1ccc(C(=O)N2CCC3(CCN(c4ccsc4)C3=O)C2)cn1.O=C(O)C(F)(F)F (stereo not given) | 44.84% |
| Cc1ccsc1C(=O)N1CCC2(CC(C(=O)N(C)C(C)C)=NO2)C1 (stereo not given) | 115.3% |
| O=C1NCCN(C(=O)c2cn3ccsc3n2)C1c1cccc(F)c1 (stereo not given) | -4.51% |
| Cc1ccc(NC(=O)CN2CCCNC2=O)c(SC(F)(F)F)c1 | -6.443% |
| CCn1cncc1Cn1cccc(C(F)(F)F)c1=O | 2.585% |
| NC(=O)c1cccc(CC2CCN(C(=O)Cn3cnnn3)C2)c1 (stereo not given) | -10.16% |
| O=C(O)C(F)(F)F.c1ccn(Cc2noc3c2CN(Cc2ccsc2)CC3)c1 | -2.985% |
| Cl.Cl.OC(CN1CCN(Cc2cc(F)cc(F)c2)CC1)C1CC1 (stereo not given) | -3.47% |
| CC(C)(C(=O)NCc1ccccc1F)n1cc(Br)cn1 | 10.35% |
| COc1cccc(CNC(=O)N2CCN3CCNC(=O)C3C2)c1 (stereo not given) | -4.227% |
| CN(C)C(=O)CN1CC[C@H]2CN(S(C)(=O)=O)C[C@@H]2C1=O.O=C(O)C(F)(F)F | -14.63% |
| N#Cc1ccccc1OCCN1CCC(N2CCNC2=O)CC1 | -2.122% |
| Cc1nc(C2CCCN(C(=O)CCCn3cccn3)C2)sc1C (stereo not given) | 112.1% |
| Cn1c(=O)c2c(n3ncnc13)NC(=O)CC2c1cccc(Br)c1 (stereo not given) | 114.2% |
| Cc1cnc(CN2CCN(C(C)c3nc(C)no3)CC2)cn1 (stereo not given) | 31.99% |
| CCCOc1ccccc1CN[C@@H]1CCC[C@H]1Cc1cc(C)no1.O=C(O)CC(O)(CC(=O)O)C(=O)O | 112% |
| Cn1ccnc1CN1C[C@@H](CN2CCCC2)[C@@H](CO)C1 | 2.193% |
| CSCC(=O)N1C[C@@H](C)[C@](O)(C(C)C)C1 | 100.1% |
| Cc1nc(O)cc(CCNC(=O)C2CC(=O)N(CC(C)C)C2)n1 (stereo not given) | -0.9354% |
